Assay results as given in PubChem BioAssay (NCI).
Values joined by “and” are separate entries in the source; they are usually repeats but may differ in a detail not shown here. Equal values may be shown once. This is part of a sample that, as a whole, favours compounds with a hit. Of some 83,000 tested, about 20% had one in any assay.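 Assay: single dose, 48 h. Readout: percent growth (0 = no net growth; negative = cell death). Active: <10.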 The source holds several records for some structures; these can differ, active in one and inactive in another. Active and inactive are the calls of the source.

Key:
Test in all cases: NCI-60 one-dose screen, 48 h (100 = growth as untreated, 0 = no growth, -100 = all killed)
DU-145 prostate = details: 10 µM unless noted
K-562 leukemia = details: 10 µM unless noted
MALME-3M melanoma = details: 10 µM unless noted
MDA-MB-231 breast = details: 10 µM unless noted
RXF 393 renal = details: 10 µM unless noted
SF-268 CNS = details: 10 µM unless noted
SF-295 CNS = details: 10 µM unless noted
SF-539 CNS = details: 10 µM unless noted
UACC-257 melanoma = details: 10 µM unless noted
M14 melanoma = details: 10 µM unless noted
HCT-15 colon = details: 10 µM unless noted
HT29 colon = details: 10 µM unless noted
SNB-75 CNS = details: 10 µM unless noted
SNB-19 CNS = details: 10 µM unless noted
PC-3 prostate = details: 10 µM unless noted
SK-MEL-5 melanoma = details: 10 µM unless noted
UACC-62 melanoma = details: 10 µM unless noted
LOX IMVI melanoma = details: 10 µM
SK-MEL-28 melanoma = details: 10 µM unless noted
U251 CNS = details: 10 µM unless noted

Structure (SMILES): S=c1[nH]c2cc(Cl)ccc2s1
- growth (DU-145 prostate): 104% (inactive)
- growth (K-562 leukemia): 111% (inactive)
- growth (MALME-3M melanoma): 102% (inactive)
- growth (MDA-MB-231 breast): 99.9% (inactive)
- growth (RXF 393 renal): 121% (inactive)
- growth (SF-268 CNS): 94.2% (inactive)
- growth (SF-295 CNS): 103% (inactive)
- growth (SF-539 CNS): 100% (inactive)
- growth (UACC-257 melanoma): 108% (inactive)
- growth (M14 melanoma): 108% (inactive)
- growth (HCT-15 colon): 109% (inactive)
- growth (HT29 colon): 102% (inactive)
- growth (SNB-75 CNS): 92.3% (inactive)
- growth (SNB-19 CNS): 94% (inactive)
- growth (PC-3 prostate): 94.1% (inactive)
- growth (SK-MEL-5 melanoma): 95.7% (inactive)
- growth (UACC-62 melanoma): 88.4% (inactive)
- growth (LOX IMVI melanoma): 97.6% (inactive)
- growth (SK-MEL-28 melanoma): 110% (inactive)

Structure (SMILES): O=C(Nc1ccc(Cl)c(Cl)c1)OCc1ccco1
- growth (DU-145 prostate): 54.8% (inactive)
- growth (K-562 leukemia): 15.8% (inactive)
- growth (MALME-3M melanoma): 68.6% (inactive)
- growth (MDA-MB-231 breast): 52.2% (inactive)
- growth (RXF 393 renal): 56% (inactive)
- growth (SF-268 CNS): 47.8% (inactive)
- growth (SF-295 CNS): 31.6% (inactive)
- growth (SF-539 CNS): 41.8% (inactive)
- growth (UACC-257 melanoma): 62.6% (inactive)
- growth (M14 melanoma): 44.9% (inactive)
- growth (HCT-15 colon): 29.7% (inactive)
- growth (HT29 colon): 34% (inactive)
- growth (SNB-75 CNS): 8.5% (active)
- growth (SNB-19 CNS): 63.3% (inactive)
- growth (U251 CNS): 43.1% (inactive)
- growth (PC-3 prostate): 54.1% (inactive)
- growth (SK-MEL-5 melanoma): 30.6% (inactive)
- growth (UACC-62 melanoma): 25.5% (inactive)
- growth (SK-MEL-28 melanoma): 74.1% (inactive)

Structure (SMILES): Oc1ccc2ccccc2c1N=Nc1nccs1
- growth (DU-145 prostate): 20.5% (inactive)
- growth (K-562 leukemia): 10.4% (inactive)
- growth (MALME-3M melanoma): 29.2% (inactive)
- growth (MDA-MB-231 breast): 28.8% (inactive)
- growth (RXF 393 renal): 47.3% (inactive)
- growth (SF-268 CNS): 1.32% (active)
- growth (SF-295 CNS): 31.4% (inactive)
- growth (SF-539 CNS): 15.2% (inactive)
- growth (UACC-257 melanoma): 66% (inactive)
- growth (M14 melanoma): 26.3% (inactive)
- growth (HCT-15 colon): 24% (inactive)
- growth (HT29 colon): 34.7% (inactive)
- growth (SNB-75 CNS): 43.3% (inactive)
- growth (SNB-19 CNS): 74.2% (inactive)
- growth (PC-3 prostate): 35.4% (inactive)
- growth (SK-MEL-5 melanoma): 74.7% (inactive)
- growth (UACC-62 melanoma): 0.0083% (active)
- growth (LOX IMVI melanoma): 5.25% (active)
- growth (SK-MEL-28 melanoma): 38.1% (inactive)

Structure (SMILES): CN(C)CCSC1=Nc2ccc(Cl)cc2C(c2ccccc2Cl)N(C)C1 (centres undefined)
- growth (DU-145 prostate): 94.2% (inactive)
- growth (K-562 leukemia): 47.9% (inactive)
- growth (MALME-3M melanoma): 58.8% (inactive)
- growth (MDA-MB-231 breast): 51.1% (inactive)
- growth (RXF 393 renal): 104% (inactive)
- growth (SF-268 CNS): 86.3% (inactive)
- growth (SF-295 CNS): 59.7% (inactive)
- growth (SF-539 CNS): 58% (inactive)
- growth (UACC-257 melanoma): 72.3% (inactive)
- growth (M14 melanoma): 60.3% (inactive)
- growth (HCT-15 colon): 62.5% (inactive)
- growth (HT29 colon): 50.9% (inactive)
- growth (SNB-75 CNS): 11.9% (inactive)
- growth (SNB-19 CNS): 63.1% (inactive)
- growth (U251 CNS): 71.2% (inactive)
- growth (PC-3 prostate): 48.5% (inactive)
- growth (SK-MEL-5 melanoma): 68.7% (inactive)
- growth (UACC-62 melanoma): 29.2% (inactive)
- growth (SK-MEL-28 melanoma): 70.9% (inactive)

Structure (SMILES): O=[N+]([O-])c1ccc(N2CCN(Cc3ccccc3)CC2)c2c1no[n+]2[O-]
- growth (DU-145 prostate): 26.8% (inactive)
- growth (K-562 leukemia): -43.5% (active)
- growth (MALME-3M melanoma): 13.5% (inactive)
- growth (MDA-MB-231 breast): -3.1% (active)
- growth (RXF 393 renal): -5.34% (active)
- growth (SF-268 CNS): -1.56% (active)
- growth (SF-295 CNS): 6.45% (active)
- growth (SF-539 CNS): 0.0788% (active)
- growth (UACC-257 melanoma): 55.9% (inactive)
- growth (M14 melanoma): 30.3% (inactive)
- growth (HCT-15 colon): -52.8% (active)
- growth (HT29 colon): -70.4% (active)
- growth (SNB-75 CNS): 68.4% (inactive)
- growth (SNB-19 CNS): 37.3% (inactive)
- growth (U251 CNS): -47.8% (active)
- growth (PC-3 prostate): -31.4% (active)
- growth (SK-MEL-5 melanoma): 38.1% (inactive)
- growth (UACC-62 melanoma): 4.15% (active)
- growth (LOX IMVI melanoma): -36.3% (active)
- growth (SK-MEL-28 melanoma): 77% (inactive)

Structure (SMILES): NC(=S)N/N=C/c1ncccc1O
- growth (DU-145 prostate): 12.7% (inactive)
- growth (K-562 leukemia): 24% (inactive)
- growth (MALME-3M melanoma): 54% (inactive)
- growth (MDA-MB-231 breast): 34.8% (inactive)
- growth (RXF 393 renal): 9.63% (active)
- growth (SF-268 CNS): 14.9% (inactive)
- growth (SF-295 CNS): 21.5% (inactive)
- growth (SF-539 CNS): -7.14% (active)
- growth (UACC-257 melanoma): 18.9% (inactive)
- growth (M14 melanoma): -56.2% (active)
- growth (HCT-15 colon): 33.7% (inactive)
- growth (HT29 colon): 28.5% (inactive)
- growth (SNB-75 CNS): 26.7% (inactive)
- growth (SNB-19 CNS): 29.1% (inactive)
- growth (U251 CNS): 25.4% (inactive)
- growth (PC-3 prostate): 37% (inactive)
- growth (UACC-62 melanoma): 18.3% (inactive)
- growth (LOX IMVI melanoma): 10.5% (inactive)

Structure (SMILES): CCCCCCCCCCCC[n+]1ccc(CCCCCCCCC)cc1
- growth (DU-145 prostate): -83.6% (active)
- growth (K-562 leukemia): -37.4% (active)
- growth (MALME-3M melanoma): -76.4% (active)
- growth (MDA-MB-231 breast): -81.1% (active)
- growth (RXF 393 renal): -78.9% (active)
- growth (SF-268 CNS): -79.2% (active)
- growth (SF-295 CNS): -51.3% (active)
- growth (SF-539 CNS): -80.7% (active)
- growth (UACC-257 melanoma): -18.4% (active)
- growth (M14 melanoma): -82.6% (active)
- growth (HCT-15 colon): -48% (active)
- growth (HT29 colon): -84% (active)
- growth (SNB-75 CNS): -70% (active)
- growth (SNB-19 CNS): -74.5% (active)
- growth (U251 CNS): -94.6% (active)
- growth (PC-3 prostate): -51.6% (active)
- growth (SK-MEL-5 melanoma): -96.8% (active)
- growth (UACC-62 melanoma): -76.9% (active)
- growth (LOX IMVI melanoma): -94.6% (active)
- growth (SK-MEL-28 melanoma): -70.9% (active)

Structure (SMILES): OC(c1cc(-c2ccc(C(F)(F)F)cc2)nc(C(F)(F)F)c1)C1CCCCN1 (centres undefined)
- growth (DU-145 prostate): -16.1% (active) and -94.1% (active) and 32.1% (inactive)
- growth (K-562 leukemia): -47.5% (active) and -65.5% (active) and -27.9% (active)
- growth (MALME-3M melanoma): 22% (inactive) and -88.6% (active) and 60.1% (inactive)
- growth (MDA-MB-231 breast): -57.8% (active) and -85.1% (active) and -19% (active)
- growth (RXF 393 renal): -94.4% (active) and -93% (active) and 39% (inactive)
- growth (SF-268 CNS): -42.1% (active) and -39.4% (active) and 29.8% (inactive)
- growth (SF-295 CNS): 188% (inactive)
- growth (SF-539 CNS): -41.7% (active) and -76.5% (active) and 40.2% (inactive)
- growth (UACC-257 melanoma): -68.6% (active) and 68.3% (inactive) and -8.76% (active)
- growth (M14 melanoma): -77% (active) and -84.3% (active) and -76.6% (active)
- growth (HCT-15 colon): -36.1% (active) and -65.7% (active) and 14.6% (inactive)
- growth (HT29 colon): -49.8% (active) and -67.9% (active) and -54.8% (active)
- growth (SNB-75 CNS): 18.6% (inactive) and -18% (active) and 46.3% (inactive)
- growth (SNB-19 CNS): 33.4% (inactive) and 37% (inactive) and 53.7% (inactive)
- growth (U251 CNS): -89% (active) and -95.4% (active) and -62% (active)
- growth (PC-3 prostate): -29.2% (active) and -43.2% (active) and 17% (inactive)
- growth (SK-MEL-5 melanoma): -91.6% (active) and -98.8% (active) and 6.65% (active)
- growth (UACC-62 melanoma): 0.644% (active) and -95.1% (active) and 69.5% (inactive)
- growth (LOX IMVI melanoma): -55.2% (active) and -97.5% (active) and -80.7% (active)
- growth (SK-MEL-28 melanoma): -76.1% (active) and -93.1% (active) and 45.2% (inactive)
